This note sets out measurements from PubChem BioAssay (NCATS).

A number with no mark means an inactive call. Results filed as inconclusive are left out. The source made the active and inactive calls. Unless noted, the call rests on the fitted dose curve; in most records, active means well fitted curve in either direction with a large enough effect (not every such curve was filed as active); inconclusive means small, poorly fitted or top-dose-only effect, or another doubt; inactive means flat fitted curve, though single readings scatter.

The target in experiment [1] is Lysosomal acid glucosylceramidase (Homo sapiens) (UniProt P04062). As to the kind of experiment: Glucocerebrosidase-p2 (AID 348; in the data active means potency below about 10 µM; further: potency means the concentration at half of the fitted maximal effect). Particulars: purified GBA, blue fluorogenic substrate, 40 min. Put shortly: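 Normal human glucocerebrosidase (0.2 nM) with blue fluorogenic substrate (80 uM final) in citrate/phosphate pH 5.9 with 10mM sodium taurocholate, 0.01% tween-20; 40 min RT, NaOH/glycine stop; fluorescence Ex 365/Em 440; AC50 from a titration from 0.6 nM upwards.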

In experiment [2] the target is Cytochrome P450 1A2 (Homo sapiens) (UniProt P05177). As to the kind of experiment: p450-cyp1a2 (AID 410; calls by dose curve; further: potency means the concentration at half of the fitted maximal effect). The conditions noted are these: recombinant CYP1A2, luciferin-ME demethylation, luminescence; series mostly up to 11.4 µM. The method in brief: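 20nM CYP1A2, 100uM Luciferin-ME (=Km), 100mM KPO4; cpd 10 min RT; +NADPH regen, 60 min RT; stop/detect 20 min; luminescence. Normalized to furafylline 57 uM = full inhibition.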

The target of experiment [3] is Mitogen-activated protein kinase 10 (Mus musculus) (UniProt Q61831). As to the kind of experiment: JNK3 AlphaScreen Assay (AID 530).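 Further: kinase came from lysate of stimulated human HepG2 cells; signal reports phosphorylation of biotinylated GST-cJun 1-79 at Ser73 with 10 µM ATP; on the % scale 0 is the no-effect control and ±100 the full control effect.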 The conditions noted are these: JNK3 lysate, c-Jun phosphorylation; series mostly up to 11.4 µM. The method in brief:
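HepG2 lysate (IL-1b/TNFa pre-activated) + biotin-GST-cJun 1-79 + anti-pSer73 cJun; cpd titration, 15 min RT; ATP 10 uM start; Tris pH 7.6, MgCl2, DTT, vanadate; beads in EDTA buffer; AlphaScreen.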
For orientation: Alpha assays give light when donor and acceptor beads are brought close together.

The target in experiment [4] is 3',5'-cyclic-AMP phosphodiesterase 4B (Homo sapiens) (UniProt Q07343). Put plainly: qHTS Assay for Inhibitors of PDE-IV (AID 607; active means well fitted activation curve with a large enough effect in the main read-out, with a control signal flat, not every such curve was filed as active; further: % of control where 0% means no effect). The conditions noted are these: HEK293 ACTOne CNG channel cells, membrane potential fluorescence; series mostly up to 22.9 µM. The method in brief: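 Cell-based read-out of cAMP via a modified cyclic nucleotide-gated channel and membrane potential dye (535/590 nm) in HEK293 cells expressing PDE4 endogenously. Compounds tested up to 22.9 uM final; 100 uM RO 20-1724 reference.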
In general terms: In qHTS, concentration-response curves come from the screen itself.

Experiment [5] concerns the target Guanine nucleotide-binding protein G(i) subunit alpha-1 (Homo sapiens) (UniProt P63096). Put plainly: qHTS Assay for Inhibitors of RGS12 GoLoco Motif Activity (Green Fluorophore) (AID 879; active means well fitted curve in the direction sought with a large enough effect; an effect the other way counts as inactive or inconclusive;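 further: 0% = labeled peptide with Gαi1 and full inhibition = labeled peptide alone without protein; negative values mean loss of peptide binding seen as reduced polarization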). Particulars: Galphai1/FITC-RGS12 GoLoco peptide, fluorescence polarization; series mostly up to 57.1 µM. Put shortly: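 A drop in FITC polarization marked displacement of the FITC-tagged RGS12 GoLoco peptide (10 nM) from Gαi1 (50 nM). Compounds were incubated 10 min at room temperature in Tris pH 7.5 buffer containing 150 mM NaCl, 0.1 mM GDP and 0.05% NP40; unlabeled peptide titration served as control.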

Experiment [6] deals with Cytochrome P450 2C19 (Homo sapiens) (UniProt P33261). Put plainly: qHTS Assay for Inhibitors and Substrates of Cytochrome P450 2C19 (AID 899; active means well fitted curve in the direction sought with a large enough effect; an effect the other way counts as inactive or inconclusive; further: on the % scale 0 is the no-effect control and ±100 the full control effect; nearly all actives have a fitted effect of over 60% in size). The conditions noted are these: recombinant CYP2C19, luciferin-H EGE luminescence; series mostly up to 11.4 µM. The method in brief:
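Signal comes from luciferase acting on luciferin released by CYP2C19-mediated hydroxylation of Luciferin-H EGE, 10uM (KM). Assay mix: 5nM enzyme, 50mM KPO4; 60 min at 37C with NADPH regeneration. Data normalized against 57uM ketoconazole.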

Experiment [7] can be described thus: qHTS Assay for Identification of Small Molecule Agonists for Thrombopoietin (TPO) Signaling Pathway (AID 917; active means well fitted curve in the direction sought with a large enough effect; an effect the other way counts as inactive or inconclusive; further: on the % scale 0 is the no-effect control and ±100 the full control effect). The conditions noted are these: TPO signaling pathway reporter cells, agonist qHTS, stimulated with TPO at its EC50; series mostly up to 38.5 µM. The method in brief: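 Human TPO receptor–transfected Ba/F3 cells (murine, IL-3-dependent) in IL-3-deficient medium; compounds plus TPO at EC50, 26 pM final; 24 hrs, 37 C; GpIIb-luciferase luminescence after 10 min RT detection.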

Experiment [8] concerns the target Pyruvate kinase (Leishmania mexicana) (UniProt Q27686). Put plainly: qHTS Validation Assay for Inhibitors of Leishmania Mexicana Pyruvate Kinase (AID 945; active means well fitted curve in the direction sought with a large enough effect; an effect the other way counts as inactive or inconclusive;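 further: 0% = DMSO only neutral control wells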). Particulars: purified L. mexicana pyruvate kinase, enzyme activity, E451W mutant enzyme; series mostly up to 57.5 µM. Put shortly: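 The enzyme is a highly purified E451W mutant of LmPYK used at 0.2 nM. It converts 0.5 mM PEP and 0.1 mM ADP over 1 h at room temperature; product ATP is quantified by luciferase luminescence relative to DMSO controls.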

The target of experiment [9] is Pyruvate kinase PKM (Homo sapiens) (UniProt P14618). Put plainly: qHTS Assay for Activators of Human Muscle Pyruvate Kinase (AID 954; active means well fitted curve in the direction sought with a large enough effect, not every such curve was filed as active;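 further: 0% = uninhibited enzyme and -100% = no enzyme or full thiadiazolimine inhibition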). The conditions noted are these: purified human muscle pyruvate kinase, luciferase-coupled luminescence, 1 h; series mostly up to 57.5 µM. The method in brief: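 ATP production by PKM2 detected via luciferase luminescence after 1 h room-temperature reaction (0.1 nM enzyme, PEP at Km 0.5 mM, ADP 0.1 mM, pH 7.2 imidazole buffer). Inhibition scaled to no-enzyme control; activation referenced to 0.3 nM enzyme wells.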

Experiment [10] concerns the target Alpha-galactosidase A (Homo sapiens) (UniProt P06280). Put plainly: Counterscreen for Glucocerebrosidase Inhibitors: qHTS Assay for Human alpha-Galactosidase at pH 4.5 (AID 992; active means well fitted curve in the direction sought with a large enough effect; an effect the other way counts as inactive or inconclusive; further: 0% is about no effect). Particulars: purified enzyme, fluorogenic substrate; series mostly up to 76.9 µM. The method in brief:
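Fluorogenic 1536-well qHTS at pH 4.5 (citrate, Tween-20): 2 nM enzyme, 80 uM 4-MU-alpha-galactoside, 20 min room temperature, NaOH/glycine stop. Titration 0.7 nM to 77 uM, data normalized to no-enzyme and full-activity controls, Hill-fitted AC50.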
Background: Counterscreens check selectivity or assay interference.

Experiment [11] deals with alpha-glucosidase (Oryza sativa, rice) (UniProt Q653V4). Put plainly: Counterscreen for Glucocerebrosidase Inhibitors: qHTS Assay for Rice alpha-Glucosidase at pH 5.0 (AID 997; active means well fitted curve in the direction sought with a large enough effect; an effect the other way counts as inactive or inconclusive;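 further: 0% = full activity with enzyme and -100% = basal without enzyme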). Particulars: rice alpha-glucosidase enzyme activity; series mostly up to 76.9 µM. Put shortly: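 Endpoint fluorogenic assay at pH 5.0: compounds (0.7 nM to 77 uM) titrated against 4 nM rice enzyme and 400 uM 4-MU-alpha-glucoside for 20 min at room temperature; NaOH/glycine stop, read ex 365/em 440 nm, Hill-fitted AC50.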

Experiment [12] concerns the target Glucocorticoid receptor (Homo sapiens) (UniProt P04150). Put plainly: GR-GFP Redistribution (AID 450;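 active means compounds whose dose series gives a full or clear partial fitted curve of increased nuclear translocation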; further: potency means the concentration at half of the fitted maximal effect). The conditions noted are these: U2OS GR-GFP nuclear translocation, laser cytometry, 2 h.
Experiment [13] has the same target. Put plainly: GR-EFC Redistribution (AID 451; calls by dose curve; further: potency means the concentration at half of the fitted maximal effect). The conditions noted are these: CHO-K1 GR-EFC translocation, beta-gal luminescence, 2 h. The method in brief:
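CHO-K1 cells expressing nuclear EA and GR-ED fragments of b-gal; compounds titrated up to 46 uM final, 2 h at 37 C. GR nuclear translocation read as complemented b-gal luminescence after 1 h RT detection.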

For experiment [14], the target named is Cytochrome P450 3A4 (Homo sapiens) (UniProt P08684). As to the kind of experiment: qHTS Assay for Activators of Cytochrome P450 3A4 (AID 885; active means well fitted curve in the direction sought with a large enough effect; an effect the other way counts as inactive or inconclusive; further: nearly all actives have a fitted effect of over 65% in size). Particulars: recombinant CYP3A4, Luciferin-PPXE luminescence, 60 min; series mostly up to 11.4 µM. Put shortly: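 Luminescent readout of luciferin formed from 25 uM Luciferin-PPXE (KM level) by 20 nM CYP3A4 in 200 mM KPO4, with 60 min NADPH-driven reaction at room temperature after 10 min compound exposure. Ketoconazole (57 uM) defined 100% inhibition.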

A short description of experiment [15]: qHTS Assay for Identification of Small Molecule Agonists for Hypoxia Response Element Signaling Pathway (AID 914; active means well fitted activation curve with a large enough effect in the signal ratio, with a control signal flat, not every such curve was filed as active; the % refers to the signal ratio; further: potency means the concentration at half of the fitted maximal effect). The conditions noted are these: ME-180 HRE-bla reporter, beta-lactamase ratio, CoCl2, 17 h; activation: stronger effect = higher value. The method in brief:
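Cells were plated overnight, pin-dosed with compound in a titration series, co-stimulated with EC50 CoCl2 and incubated 17 hours at 37 degrees Celsius. CCF4 substrate was then loaded, and AC50 values came from the 460nm/530nm ratio.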

A short description of experiment [16]: NFAT Signaling Pathway (AID 444).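 Further: carbachol stimulus at about its EC50 of 1 µM final; on the % scale 0 is the no-effect control and ±100 the full control effect.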 The conditions noted are these: Jurkat NFAT-bla M1, carbachol, beta-lactamase ratio, 5 h; at 7.69 µM (top of the series) unless noted. Put shortly: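 Jurkat cells with NFAT-driven β-lactamase reporter and co-expressed M1 receptor, stimulated with carbachol (final 1 uM, ~EC50), compound titration, 5 h at 37 °C. CCF4 loaded 1 h at RT; 460/530 nm ratio gave %activity and AC50.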

Experiment [17] is described as follows: Stat Signaling Pathway (AID 446).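 Further: ME-180 cervical cancer cells given 40 pM IL-6 alongside compound; SIE-controlled beta-lactamase reporter measured as 460/530 nm FRET emission ratio; on the % scale 0 is the no-effect control and ±100 the full control effect.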 Particulars: ME-180 (cervical carcinoma) SIE beta-lactamase reporter, IL-6 stimulated, 5 h; at 7.69 µM (top of the series) unless noted. Put shortly: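 FRET read-out (405 nm excitation, 460/530 nm emission) of a beta-lactamase reporter under a STAT-inducible element in ME-180 cervical carcinoma cells. Cells with compound receive 40 pM IL-6 for 5 h. Values are normalised to AC90 stimulation and AC90 JAK-inhibitor controls.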

Sequence of Glucocorticoid receptor (Homo sapiens) (P04150 whole entry, looked up): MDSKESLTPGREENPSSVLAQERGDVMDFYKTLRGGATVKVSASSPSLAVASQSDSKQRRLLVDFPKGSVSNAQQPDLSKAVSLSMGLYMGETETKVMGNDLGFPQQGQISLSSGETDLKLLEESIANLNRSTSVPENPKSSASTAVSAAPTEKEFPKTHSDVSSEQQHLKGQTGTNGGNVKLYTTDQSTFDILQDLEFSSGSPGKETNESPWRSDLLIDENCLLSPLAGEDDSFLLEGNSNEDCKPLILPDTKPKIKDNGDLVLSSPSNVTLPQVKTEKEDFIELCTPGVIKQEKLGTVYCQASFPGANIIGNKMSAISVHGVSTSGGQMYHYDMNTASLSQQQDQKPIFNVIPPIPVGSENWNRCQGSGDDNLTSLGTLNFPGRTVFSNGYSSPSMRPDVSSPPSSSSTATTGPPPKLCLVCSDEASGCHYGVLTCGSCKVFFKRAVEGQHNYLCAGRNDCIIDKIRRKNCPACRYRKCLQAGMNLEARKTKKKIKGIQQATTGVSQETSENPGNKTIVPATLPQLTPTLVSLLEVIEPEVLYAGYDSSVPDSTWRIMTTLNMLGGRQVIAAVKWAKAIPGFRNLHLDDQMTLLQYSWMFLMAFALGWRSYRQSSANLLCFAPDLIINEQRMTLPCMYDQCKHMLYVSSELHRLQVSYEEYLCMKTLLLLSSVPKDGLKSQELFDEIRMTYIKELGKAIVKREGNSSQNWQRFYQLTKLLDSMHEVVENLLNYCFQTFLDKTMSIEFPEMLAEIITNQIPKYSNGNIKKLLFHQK
Sequence of 3',5'-cyclic-AMP phosphodiesterase 4B (Homo sapiens) (Q07343 whole entry, looked up): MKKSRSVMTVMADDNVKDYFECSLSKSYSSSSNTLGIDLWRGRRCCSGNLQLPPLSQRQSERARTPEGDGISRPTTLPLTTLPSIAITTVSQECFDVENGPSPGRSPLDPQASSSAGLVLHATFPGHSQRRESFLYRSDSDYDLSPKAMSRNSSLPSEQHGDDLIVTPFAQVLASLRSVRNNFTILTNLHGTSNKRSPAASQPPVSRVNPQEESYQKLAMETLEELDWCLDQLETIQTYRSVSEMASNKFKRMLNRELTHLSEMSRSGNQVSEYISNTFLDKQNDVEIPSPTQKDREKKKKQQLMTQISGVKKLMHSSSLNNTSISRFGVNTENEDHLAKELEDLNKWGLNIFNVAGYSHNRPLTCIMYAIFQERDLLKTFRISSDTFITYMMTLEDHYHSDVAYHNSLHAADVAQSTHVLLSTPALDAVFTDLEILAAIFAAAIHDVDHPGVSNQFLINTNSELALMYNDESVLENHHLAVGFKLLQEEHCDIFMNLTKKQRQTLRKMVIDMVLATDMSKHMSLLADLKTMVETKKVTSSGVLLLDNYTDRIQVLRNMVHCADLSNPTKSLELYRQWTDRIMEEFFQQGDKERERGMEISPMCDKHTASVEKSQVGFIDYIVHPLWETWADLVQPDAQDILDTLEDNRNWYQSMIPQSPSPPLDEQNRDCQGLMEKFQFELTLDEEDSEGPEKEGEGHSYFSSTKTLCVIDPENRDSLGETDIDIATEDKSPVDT
Sequence of Cytochrome P450 1A2 (Homo sapiens) (P05177 whole entry, looked up): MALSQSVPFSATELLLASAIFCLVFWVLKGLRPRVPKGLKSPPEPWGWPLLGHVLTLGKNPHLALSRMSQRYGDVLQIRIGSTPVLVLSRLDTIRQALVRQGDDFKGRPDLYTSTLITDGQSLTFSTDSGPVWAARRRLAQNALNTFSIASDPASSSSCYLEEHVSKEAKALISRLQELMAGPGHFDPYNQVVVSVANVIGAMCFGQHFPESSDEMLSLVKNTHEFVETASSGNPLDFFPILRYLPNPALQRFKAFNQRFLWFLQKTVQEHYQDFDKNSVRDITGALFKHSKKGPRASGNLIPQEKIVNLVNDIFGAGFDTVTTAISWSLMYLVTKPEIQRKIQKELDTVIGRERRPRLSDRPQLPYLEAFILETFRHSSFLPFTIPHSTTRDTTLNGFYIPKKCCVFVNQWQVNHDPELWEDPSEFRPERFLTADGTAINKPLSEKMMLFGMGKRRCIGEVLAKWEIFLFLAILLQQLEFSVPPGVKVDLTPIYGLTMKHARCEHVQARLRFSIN
Sequence of Lysosomal acid glucosylceramidase (Homo sapiens) (P04062 whole entry, looked up): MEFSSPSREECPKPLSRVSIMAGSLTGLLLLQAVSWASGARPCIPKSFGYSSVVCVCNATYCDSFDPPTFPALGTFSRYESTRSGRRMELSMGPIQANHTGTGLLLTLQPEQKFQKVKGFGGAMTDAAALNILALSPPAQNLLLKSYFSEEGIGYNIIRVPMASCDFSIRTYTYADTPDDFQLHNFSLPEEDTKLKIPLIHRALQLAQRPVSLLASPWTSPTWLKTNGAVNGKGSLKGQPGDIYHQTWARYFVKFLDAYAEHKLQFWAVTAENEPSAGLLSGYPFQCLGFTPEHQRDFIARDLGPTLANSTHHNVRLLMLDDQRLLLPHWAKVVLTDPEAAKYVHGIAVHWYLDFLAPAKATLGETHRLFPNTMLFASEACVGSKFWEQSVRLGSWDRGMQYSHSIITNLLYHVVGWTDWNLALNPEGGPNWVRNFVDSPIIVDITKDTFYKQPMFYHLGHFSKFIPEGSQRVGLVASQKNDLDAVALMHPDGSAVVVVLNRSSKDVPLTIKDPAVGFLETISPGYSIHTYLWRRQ
Sequence of Cytochrome P450 3A4 (Homo sapiens) (P08684 whole entry, looked up): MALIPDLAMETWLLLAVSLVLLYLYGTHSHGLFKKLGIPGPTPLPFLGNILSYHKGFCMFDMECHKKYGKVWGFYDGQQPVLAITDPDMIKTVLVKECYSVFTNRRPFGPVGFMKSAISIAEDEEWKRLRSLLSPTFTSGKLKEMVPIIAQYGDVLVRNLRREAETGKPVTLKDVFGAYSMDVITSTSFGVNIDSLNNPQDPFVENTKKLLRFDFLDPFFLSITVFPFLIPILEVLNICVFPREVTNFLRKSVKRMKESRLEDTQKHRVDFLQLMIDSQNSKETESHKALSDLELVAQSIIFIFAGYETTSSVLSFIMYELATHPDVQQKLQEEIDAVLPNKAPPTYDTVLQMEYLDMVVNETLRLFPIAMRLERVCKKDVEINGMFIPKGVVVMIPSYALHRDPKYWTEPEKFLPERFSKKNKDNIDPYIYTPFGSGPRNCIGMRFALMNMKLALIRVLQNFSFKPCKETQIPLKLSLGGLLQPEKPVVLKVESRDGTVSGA
Sequence of Pyruvate kinase PKM (Homo sapiens) (P14618 whole entry, looked up): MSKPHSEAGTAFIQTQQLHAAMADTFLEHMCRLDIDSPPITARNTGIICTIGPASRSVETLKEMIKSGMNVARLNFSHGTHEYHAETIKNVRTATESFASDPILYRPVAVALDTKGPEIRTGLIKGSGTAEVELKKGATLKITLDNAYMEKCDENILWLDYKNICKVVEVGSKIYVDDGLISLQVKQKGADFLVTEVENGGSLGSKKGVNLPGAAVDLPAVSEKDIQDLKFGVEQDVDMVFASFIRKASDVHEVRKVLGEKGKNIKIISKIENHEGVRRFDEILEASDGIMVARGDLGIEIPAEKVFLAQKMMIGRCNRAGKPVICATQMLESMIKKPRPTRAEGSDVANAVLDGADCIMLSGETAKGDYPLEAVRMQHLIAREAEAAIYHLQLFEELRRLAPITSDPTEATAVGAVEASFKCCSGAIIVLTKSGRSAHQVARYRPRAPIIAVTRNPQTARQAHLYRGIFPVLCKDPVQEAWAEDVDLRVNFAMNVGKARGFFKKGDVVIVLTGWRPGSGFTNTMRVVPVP
Sequence of Alpha-galactosidase A (Homo sapiens) (P06280 whole entry, looked up): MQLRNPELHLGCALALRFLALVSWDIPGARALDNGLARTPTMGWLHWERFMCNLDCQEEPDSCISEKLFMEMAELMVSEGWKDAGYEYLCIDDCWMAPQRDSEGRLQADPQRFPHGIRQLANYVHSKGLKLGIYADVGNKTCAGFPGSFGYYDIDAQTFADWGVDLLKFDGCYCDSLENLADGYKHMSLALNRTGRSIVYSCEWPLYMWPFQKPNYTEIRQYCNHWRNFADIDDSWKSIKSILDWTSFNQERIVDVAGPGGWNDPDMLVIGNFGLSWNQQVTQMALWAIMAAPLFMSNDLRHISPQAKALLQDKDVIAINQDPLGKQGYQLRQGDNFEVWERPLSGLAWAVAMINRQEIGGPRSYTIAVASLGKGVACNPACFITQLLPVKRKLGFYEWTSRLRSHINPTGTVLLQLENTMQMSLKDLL
Sequence of Guanine nucleotide-binding protein G(i) subunit alpha-1 (Homo sapiens) (P63096 whole entry, looked up): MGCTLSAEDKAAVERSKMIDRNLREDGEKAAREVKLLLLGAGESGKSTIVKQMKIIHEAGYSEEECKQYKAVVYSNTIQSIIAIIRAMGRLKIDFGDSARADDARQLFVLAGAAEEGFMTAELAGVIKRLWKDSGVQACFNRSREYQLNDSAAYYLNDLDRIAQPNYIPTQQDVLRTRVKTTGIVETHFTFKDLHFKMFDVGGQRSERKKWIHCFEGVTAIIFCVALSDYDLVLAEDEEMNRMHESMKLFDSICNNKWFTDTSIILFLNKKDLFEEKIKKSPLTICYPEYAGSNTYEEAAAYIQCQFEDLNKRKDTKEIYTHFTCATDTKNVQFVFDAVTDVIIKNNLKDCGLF
Sequence of Pyruvate kinase (Leishmania mexicana) (Q27686 2-499 E452W): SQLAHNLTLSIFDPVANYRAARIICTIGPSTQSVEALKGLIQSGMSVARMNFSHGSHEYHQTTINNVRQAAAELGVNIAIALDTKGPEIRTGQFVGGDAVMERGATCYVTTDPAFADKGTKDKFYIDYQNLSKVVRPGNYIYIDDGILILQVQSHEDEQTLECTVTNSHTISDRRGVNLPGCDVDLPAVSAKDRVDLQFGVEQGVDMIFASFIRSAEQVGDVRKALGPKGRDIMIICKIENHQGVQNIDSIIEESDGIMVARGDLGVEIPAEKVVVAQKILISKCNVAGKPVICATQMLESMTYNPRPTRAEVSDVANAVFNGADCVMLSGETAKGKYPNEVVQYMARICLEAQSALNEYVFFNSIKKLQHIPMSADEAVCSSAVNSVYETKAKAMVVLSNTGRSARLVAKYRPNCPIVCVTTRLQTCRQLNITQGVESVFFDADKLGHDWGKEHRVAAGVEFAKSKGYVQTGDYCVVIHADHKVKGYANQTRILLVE

Consider `CC[C@H]1C(=O)OC[C@H]1Cc1cncn1C`, for which the Potency in [1] is > 11.4 µM. Further, the Potency result in experiment [2], in [3], in [4], in experiment [6] and in experiment [11] was “inactive” throughout. Moreover, the call in [5], in experiment [7], in experiment [8], in experiment [9] and in [10] was inactive.
Turning to `O=c1c(-c2ccccc2)nc2cnc(N3CCOCC3)nc2n1-c1ccccc1`, the Potency in experiment [1] was > 11.4 µM; in experiment [2], 12.6 µM (active); in experiment [12], > 9.22 µM; in experiment [13], > 46 µM; in [15] it was 3.16 µM (active). Also, the Potency entry in experiment [4] and in experiment [14] was “inactive” each time.
Regarding `Cc1noc(C)c1C(=O)N1CCC[C@@]2(CCN(c3cccc(-c4ccccc4)c3)C2)C1`, the Potency in [1] is > 11.4 µM; in experiment [13], > 46 µM. The activity change, negative = inhibition in experiment [16] was -20.7%. Also, the activity, negative = inhibition in experiment [17] is -22.2%. Besides, the Potency entry in experiment [3] and in experiment [4] was “inactive” each time.
As for `O=c1c(-c2cc(F)cc(F)c2)nc2cnc(N3CCNCC3)nc2n1CCc1ccccc1`, the Potency in experiment [1] is > 11.4 µM; in experiment [2], 20 µM (active); in [12], > 9.22 µM; in [13], > 46 µM; in experiment [15] it was 3.16 µM (active). Also, in experiment [4], the Potency result was “inactive”.
In the case of `NS(=O)(=O)c1ccc(N=Nc2cc3ccccc3c(C(=O)O)c2O)cc1`, the Potency in experiment [1] is > 11.4 µM; in [2] it was 1 µM (active); in [12] it was > 46 µM; in experiment [13], > 9.22 µM. Moreover, the Potency result in experiment [4] and in experiment [14] was “inactive” in each case.
In the case of `CCCc1cc(COC)c(C#N)c(=O)[nH]1`, the Potency is > 11.4 µM in [1], > 46 µM in [12] and > 9.22 µM in experiment [13]. Further, in experiment [16], the activity change, negative = inhibition was -2.55%. The activity, negative = inhibition in experiment [17] was 3.43%. The Potency result in experiment [3] and in experiment [4] was “inactive” in each case.
On to `O=C(NCc1cccs1)O[C@H]1C[C@H]2CC[C@@H]1C2`, for which the Potency in experiment [1] is > 11.4 µM; in experiment [12], > 46 µM; in experiment [13] it was > 9.22 µM. The activity change, negative = inhibition in [16] is 16.7%. Further, in experiment [17], the activity, negative = inhibition is 8.46%. In addition, the Potency result in [3] and in experiment [4] was “inactive” each time.
For `Oc1ccc(CNCc2ccccc2)c2cccnc12`, the Potency is > 11.4 µM in [1], > 46 µM in experiment [12] and > 9.22 µM in experiment [13]. In experiment [16], the activity change, negative = inhibition is -26.9%. Moreover, the activity, negative = inhibition in [17] was 10.2%. In addition, the Potency entry in [3] and in experiment [4] was “inactive” in each case.
`O=C(O)CN(CCN(CC(=O)O)CC(=O)O)CC(=O)O.[Mn]`: in experiment [1], the Potency was > 11.4 µM. For the same compound, in experiment [16], the activity change, negative = inhibition was 7.91%. Besides, the activity, negative = inhibition in [17] is 8.71%. In addition, the Potency result in experiment [3] and in [4] was “inactive” each time.
On to `N#CCCn1c(=O)c(-c2cccs2)nc2cnc(Oc3cccc(Cl)c3)nc21`, for which the Potency in [1] is > 11.4 µM; in [2] it was 3.16 µM (active); in experiment [12], > 9.22 µM; in [13] it was > 46 µM; in experiment [15], 1.58 µM (active). In addition, the Potency result in experiment [3] and in experiment [14] was “inactive” each time.
